Test results from PMC5540273 (PLoS ONE, 2017).

Test system: AKT3
Details: concentration: 1 μM, replicates: in singlicate; n = 1
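Also: KINOMEscan kinase panel screen.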

SMILES | %Inh [%]
Fc1cccc(COc2ccc(Nc3ncnc4cc[nH]c34)cc2Cl)c1 | 0
COc1cc2ncnc(Nc3ccc(OCc4ccccc4Br)c(Cl)c3)c2cc1OC.Cl [GI261590] | 0
CCn1c(-c2ccncc2)nc2cnccc21 [SB-735216] | 0
FC(F)(F)c1ccc(-c2nn3ncccc3c2-c2ccnc(Nc3cccc(C(F)(F)F)c3)n2)cc1 [GW828205] | 15
CNc1nccc(-c2c(-c3ccc(F)cc3)ncn2C2CCN(C)CC2)n1 [SB-222903] | 0
Cl.c1ccc(Cn2ncc3cc(Nc4ncnc5ccccc45)ccc32)cc1 [GW273749] | 0
Cc1ccc(NC(=O)c2cccc(C#N)c2)cc1-c1ccc(C(=O)Nc2ccncc2)cc1 [GSK1398463] | 0
COC(=O)c1c(-c2ccccc2)c2cc(Cl)ccc2c(=O)n1Cc1ccc(S(C)(=O)=O)cc1 | 0
COc1ccc(Nc2nccc(N3CCC(NC(=O)Nc4ccc5c(c4)OCO5)C3)n2)cc1 (centres unmarked) [GSK1379745] | 0
COc1ccc(Nc2nccc(N3CCC(NC(=O)c4cccc(NC(C)=O)c4)C3)n2)cc1 (centres unmarked) [GSK1379732] | 23
Cl.Cn1ccc(-c2cccc(Nc3ccnc4cc(-c5nccs5)ccc34)c2)n1 [GW525701] | 0
c1ccc(-c2ccc3c(-c4ccnc(Nc5ccc6c(c5)OCCO6)n4)cnn3n2)cc1 [GW818941] | 18
O=C(c1ccc(-c2cc(-c3c[nH]nc3-c3ccccn3)ccn2)cc1)N1CCCC1 [GW792479] | 0
Cc1ccc(C)c(NC(=O)NCCNc2ccnc(Nc3ccc(F)cc3)n2)c1 [GSK1379878] | 0
Cn1ccc2ncnc(Nc3ccc(Oc4cccc(Cl)c4)c(Cl)c3)c21 | 0
CCC(CC)(CC)n1cnc2c(N)ncnc21 [SKF-97620] | 2
COc1ccc(NC(=O)c2ccc(-c3cc(-c4nnc(C)o4)ccc3C)cc2)cc1 [GW595885] | 0
CN1CCC(n2cnc(-c3ccc(F)cc3)c2-c2ccnc(NC3CCNCC3)n2)CC1 [SB-229482] | 32

SMILES | %Inh [%]
Cn1ccc2ncnc(Oc3ccc(NC(=O)Nc4cccnc4)c(Cl)c3)c21 | 0
CC(=O)Nc1n[nH]c2ncc(-c3ccccc3)cc12 [SB-548492] | 5
CS(=O)(=O)CCNCc1nc(-c2ccc3ncnc(Nc4ccc(OCc5cccc(F)c5)c(Cl)c4)c3c2)cs1.Cl [GW583340] | 0
O=C(Nc1ccccc1F)NC1CCN(c2ccnc(Nc3ccc(F)cc3)n2)C1 (centres unmarked) [GSK1379722] | 0
Cc1cccc(-c2nc(Nc3ccc4[nH]nnc4c3)c3ccccc3n2)n1 [GW867587] | 0
Clc1cccc(-c2nc(Nc3ccncc3)c3ccccc3n2)c1 [GW873004] | 1
CCCc1ccc(S(=O)(=O)NC2CCN(c3ccnc(Nc4ccc(OC)cc4)n3)C2)cc1 (centres unmarked) [GSK1379737] | 0
CCc1nc(-c2cccc(N(C)S(=O)(=O)c3ccccc3)c2)c(-c2ccnc(Nc3ccc(N4CCN(C(C)=O)CC4)nc3)n2)s1 [GSK1645895] | 0
Nc1n[nH]c2nnc(-c3ccccc3)cc12 [SB-517389] | 0
O=C(Nc1n[nH]c2nc(-c3ccco3)c(Br)cc12)c1ccc(CN2CCCC2)cc1.O=C(O)[C@H](O)[C@@H](O)C(=O)O [SB-742352] | 8
CC(C)(C)OC(=O)NC1CCCN(c2cc(-c3ccc4c(N)n[nH]c4c3)nc(N)n2)C1 (centres unmarked) [GSK2286096] | 0
FC(F)(F)c1cc(Nc2nccc(-c3c(-c4ccc(Cl)cc4)nn4ncccc34)n2)ccc1Cl [GW829351] | 0
O=C(Nc1ccccc1)Nc1ccc(Oc2ccc3nccn3n2)cc1 | 10
COc1ccc(-c2oc3ncnc(N)c3c2-c2ccc(OC)cc2)cc1 [SB-589132] | 0
OCCOCCn1ccc2ncnc(Nc3ccc(Oc4cccc(Cl)c4)c(Cl)c3)c21 | 0
CNc1nccc(-c2c(-c3ccc(F)cc3)ncn2CCCN2CCOCC2)n1 [SB-222516] | 14
NC(=O)c1sc(-n2cnc3ccccc32)cc1OCc1ccccc1F [GSK1024306] | 0

Test system: ALK
Details: concentration: 1 μM, replicates: in singlicate; n = 1

SMILES | %Inh [%]
Fc1cccc(COc2ccc(Nc3ncnc4cc[nH]c34)cc2Cl)c1 | 0
COc1cc2ncnc(Nc3ccc(OCc4ccccc4Br)c(Cl)c3)c2cc1OC.Cl [GI261590] | 39
CCn1c(-c2ccncc2)nc2cnccc21 [SB-735216] | 6
FC(F)(F)c1ccc(-c2nn3ncccc3c2-c2ccnc(Nc3cccc(C(F)(F)F)c3)n2)cc1 [GW828205] | 0
CNc1nccc(-c2c(-c3ccc(F)cc3)ncn2C2CCN(C)CC2)n1 [SB-222903] | 0
Cl.c1ccc(Cn2ncc3cc(Nc4ncnc5ccccc45)ccc32)cc1 [GW273749] | 16
Cc1ccc(NC(=O)c2cccc(C#N)c2)cc1-c1ccc(C(=O)Nc2ccncc2)cc1 [GSK1398463] | 31
COC(=O)c1c(-c2ccccc2)c2cc(Cl)ccc2c(=O)n1Cc1ccc(S(C)(=O)=O)cc1 | 8
COc1ccc(Nc2nccc(N3CCC(NC(=O)Nc4ccc5c(c4)OCO5)C3)n2)cc1 (centres unmarked) [GSK1379745] | 20
COc1ccc(-c2nc3n(c2-c2ccncc2)CCC3)cc1 [SKF-104493] | 0
COc1ccc(Nc2nccc(N3CCC(NC(=O)c4cccc(NC(C)=O)c4)C3)n2)cc1 (centres unmarked) [GSK1379732] | 0
Cl.Cn1ccc(-c2cccc(Nc3ccnc4cc(-c5nccs5)ccc34)c2)n1 [GW525701] | 28
c1ccc(-c2ccc3c(-c4ccnc(Nc5ccc6c(c5)OCCO6)n4)cnn3n2)cc1 [GW818941] | 0
O=C(c1ccc(-c2cc(-c3c[nH]nc3-c3ccccn3)ccn2)cc1)N1CCCC1 [GW792479] | 16
Cc1ccc(C)c(NC(=O)NCCNc2ccnc(Nc3ccc(F)cc3)n2)c1 [GSK1379878] | 2
Cn1ccc2ncnc(Nc3ccc(Oc4cccc(Cl)c4)c(Cl)c3)c21 | 0
CCC(CC)(CC)n1cnc2c(N)ncnc21 [SKF-97620] | 0
COc1ccc(NC(=O)c2ccc(-c3cc(-c4nnc(C)o4)ccc3C)cc2)cc1 [GW595885] | 36

SMILES | %Inh [%]
CN1CCC(n2cnc(-c3ccc(F)cc3)c2-c2ccnc(NC3CCNCC3)n2)CC1 [SB-229482] | 22
Cn1ccc2ncnc(Oc3ccc(NC(=O)Nc4cccnc4)c(Cl)c3)c21 | 0
CC(=O)Nc1n[nH]c2ncc(-c3ccccc3)cc12 [SB-548492] | 0
CS(=O)(=O)CCNCc1nc(-c2ccc3ncnc(Nc4ccc(OCc5cccc(F)c5)c(Cl)c4)c3c2)cs1.Cl [GW583340] | 0
O=C(Nc1ccccc1F)NC1CCN(c2ccnc(Nc3ccc(F)cc3)n2)C1 (centres unmarked) [GSK1379722] | 26
Cc1cccc(-c2nc(Nc3ccc4[nH]nnc4c3)c3ccccc3n2)n1 [GW867587] | 2
Clc1cccc(-c2nc(Nc3ccncc3)c3ccccc3n2)c1 [GW873004] | 33
CCCc1ccc(S(=O)(=O)NC2CCN(c3ccnc(Nc4ccc(OC)cc4)n3)C2)cc1 (centres unmarked) [GSK1379737] | 30
CCc1nc(-c2cccc(N(C)S(=O)(=O)c3ccccc3)c2)c(-c2ccnc(Nc3ccc(N4CCN(C(C)=O)CC4)nc3)n2)s1 [GSK1645895] | 18
Nc1n[nH]c2nnc(-c3ccccc3)cc12 [SB-517389] | 29
O=C(Nc1n[nH]c2nc(-c3ccco3)c(Br)cc12)c1ccc(CN2CCCC2)cc1.O=C(O)[C@H](O)[C@@H](O)C(=O)O [SB-742352] | 0
CC(C)(C)OC(=O)NC1CCCN(c2cc(-c3ccc4c(N)n[nH]c4c3)nc(N)n2)C1 (centres unmarked) [GSK2286096] | 36
FC(F)(F)c1cc(Nc2nccc(-c3c(-c4ccc(Cl)cc4)nn4ncccc34)n2)ccc1Cl [GW829351] | 8
O=C(Nc1ccccc1)Nc1ccc(Oc2ccc3nccn3n2)cc1 | 0
COc1ccc(-c2oc3ncnc(N)c3c2-c2ccc(OC)cc2)cc1 [SB-589132] | 32
OCCOCCn1ccc2ncnc(Nc3ccc(Oc4cccc(Cl)c4)c(Cl)c3)c21 | 0
CNc1nccc(-c2c(-c3ccc(F)cc3)ncn2CCCN2CCOCC2)n1 [SB-222516] | 12
NC(=O)c1sc(-n2cnc3ccccc32)cc1OCc1ccccc1F [GSK1024306] | 5
